In the library only some 2.2% were active in any assay of this set; here they are far more common.
TROY NFkB inh: blocks TROY-dependent signaling in reporter cells. Q293 LMP1-TROYcd NF-kB luciferase reporter, 4 h. inhibition, % at 10 µM. 360,000 tested, 0.98% active;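 active = compounds whose plate-normalised and pattern-corrected inhibition of the luciferase reporter signal at the single screening dose is 50% or more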
LGR2 inh: Drosophila LGR2 receptor signaling inhibition; HEK293 LGR2, CRE-luciferase, bursicon-stimulated, 4 h; 380,000 tested, 0.35% active; inhibition, % at 9.99 µM; AID 720647;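 active = drop in luminescence signal, shown as inhibition above about 50% in the replicate tests, limit read from the data, passing the limit was not always enough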;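 also: agonist challenge used bursicon conditioned medium at about half maximal strength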
TWEAK-Fn14 inh: blocks TWEAK-Fn14 interaction in a reporter cell assay; TWEAK-stimulated Fn14 reporter cells, luciferase luminescence, 8 h; 360,000 tested, 2% active; inhibition, % at 10 µM; in the data active = inhibition above about 50%
HSP90 refold inh: inhibitors of HSP90 luciferase refolding in rabbit reticulocyte lysate; inhibition, % at 5.6 µM; luciferase refolding luminescence, 3 h; 290,000 tested, 0.91% active;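 active = inhibition above the screen-wide mean plus 3 SD, computed separately per campaign, cut at about 16% in these data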;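 also: 0% = DMSO wells and 100% = 60 µM geldanamycin wells; inhibitors lower the luminescence because luciferase stays unfolded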
* marks the source's active call; other numbers are inactive results; u = inconclusive; x = no result given.

SMILES	TROY NFkB inh	LGR2 inh	TWEAK-Fn14 inh	HSP90 refold inh
CCc1ccc2[nH]c(=O)c(C(c3nnnn3CCOC)N3CCN(c4ccccc4F)CC3)cc2c1 (stereo unspecified)	53*	x	50	2
O=C(Nc1cccc(Cl)c1)Nc1nnc(CSCCOc2ccc(Cl)cc2)s1	51*	15	50	-5
CC(NC(=O)OCc1ccccc1)C(=O)Oc1cc2oc(=O)cc(-c3ccccc3)c2cc1Cl (stereo unspecified)	37	12	71*	0
O=C(Nc1ccc(Oc2cccc(C(F)(F)F)c2)nc1)c1ccco1	8	5	14	1
Cc1ccc(/C=N/Nc2ccc3ccccc3n2)o1	24	u	86*	14
CCCCCCCCCCn1c2c(c(=N)c3c1CCC3)CCC2	57*	x	72*	6
O=C(O)c1ccc(N/N=C/c2cccc(C(F)(F)F)c2)cc1	25	-104	0	0
COCc1ccc(C(=O)Nc2cccc(S(=O)(=O)N(C)c3ccccc3)c2)cc1	33	17	37	x
COc1cccc(-c2nc3ccccc3s2)c1	-25	x	28	3
C[C@@H]1CN([C@H](C)CO)C(=O)c2cccc(N(C)C)c2O[C@H]1CN(C)Cc1ccc(C(=O)Nc2ccccc2N)cc1	x	-22	x	x
CO[C@@H](CN(C)C(=O)c1cnccn1)[C@H](C)CN([C@@H](C)CO)S(=O)(=O)c1ccc(F)cc1	x	9	x	x
Cc1ccc(S(=O)(=O)N(C(=O)c2ccncc2)c2ccc3oc4c(c3c2)CCCC4)cc1[N+](=O)[O-]	54*	-2	30	-1
Cc1ccc(S(=O)(=O)Nc2ccc3c(c2)CC(=O)N([C@H](C)CO)C[C@@H](C)[C@@H](CN(C)Cc2ccc(C(=O)Nc4ccccc4N)cc2)O3)cc1	x	-3	x	x
CCCCCn1c(NC(=O)c2ccco2)c(S(=O)(=O)c2ccc(C)cc2)c2nc3ccccc3nc21	65*	x	67*	16*
C[C@@H]1CN([C@H](C)CO)C(=O)c2cc(NC(=O)c3ccccc3)ccc2O[C@@H](C)CCCCO[C@H]1CN(C)Cc1ccc(C(=O)O)cc1	x	-1	x	x
Cc1cc(OCC(=O)Nc2ccc(N3CCN(C(=O)c4ccco4)CC3)cc2)cc(C)c1Cl	52*	4	52*	-1
O=C(/C=C/c1ccc(NC(=O)c2ccccc2-c2ccccc2C(=O)O)cc1)c1ccccc1	-21	-1	59*	0
COc1ccc(C(=O)c2coc3ccc(OC(C)=O)cc23)cc1	-4	-20	57*	11
C[C@H](CO)N1C[C@H](C)[C@H](CN(C)Cc2ccccc2)Oc2ncc(C#Cc3cccnc3)cc2C1=O	x	-2	x	x
N#C[C@H]1[C@H](c2ccc(C#Cc3ccccc3F)cc2)[C@@H](CO)N1C(=O)C1CCC1	x	44	x	x
CCOC(=O)CN1C(=O)S/C(=C\c2ccc(-c3cccc(C(=O)O)c3C)o2)C1=O	-35	-43	-16	x
C[C@@H](O)C#Cc1cnc2c(c1)C(=O)N([C@@H](C)CO)C[C@H](C)[C@H](CN(C)C(=O)Cc1ccccn1)O2	x	5	x	x
N#C/C(=N/Nc1ccc(OC(F)(F)F)cc1)C(N)=S	49	33	80*	-1
O=[N+]([O-])c1ccccc1CN1CCN(Cc2ccc3ccccc3c2)CC1	-8	-9	65*	2
Cc1ccc(S(=O)(=O)N2CCCCC2)cc1NC(=O)c1ccc2c(=O)n3c(nc2c1)CCCCC3	x	67*	x	3
SMILES	TROY NFkB inh	LGR2 inh	TWEAK-Fn14 inh	HSP90 refold inh
COc1ccc(C(=O)NCC(=O)OCC(=O)NCCC2=CCCCC2)cc1	-9	3	-2	0
N#C[C@H]1[C@H](c2ccc(C#Cc3ccccc3F)cc2)[C@H](CO)N1C(=O)C1CCC1	x	102*	x	x
Cc1ccc(Cl)cc1NC1=C/C(=N\S(=O)(=O)c2cccs2)c2ccccc2C1=O	71*	105*	100*	8
CN(C)C(=O)[C@H]1[C@H](CO)[C@H]2Cn3c(ccc(C4=CCCCC4)c3=O)[C@@H]1N2Cc1ccncc1	x	2	x	x
S=C(Nc1ccc(Cl)c(Cl)c1)NC1CCCCC1	19	-11	63*	0
CNC[C@@H]1OCCCC[C@H](C)Oc2ccc(NC(=O)Nc3ccccc3)cc2C(=O)N([C@@H](C)CO)C[C@@H]1C	x	2	x	x
Cc1noc(C)c1S(=O)(=O)Nc1ccc2c(c1)CC(=O)N([C@@H](C)CO)C[C@@H](C)[C@@H](CN(C)Cc1ccc(C(=O)O)cc1)O2	x	2	x	x
Cc1cc(C(=O)COC(=O)c2ccc[nH]c2=O)c(C)n1-c1ccccc1	71*	x	58*	0
Cc1onc(-c2c(F)cccc2Cl)c1C(=O)OCC(=O)c1c[nH]c2ccccc12	28	-3	58*	-4
COC(=O)C(=Cc1ccc(OCc2ccc([N+](=O)[O-])cc2)c(OC)c1)C(=O)OC	57*	x	91*	-1
OC1CCN(Cc2ccc3ccccc3c2)CC1	-10	2	97*	-3
COC(=O)c1c(C)oc2ccc(N(C(=O)c3ccncc3)S(=O)(=O)c3ccccc3)cc12	49	x	29	3
OC[C@@H]1[C@@H](c2ccc(-c3ccc(F)cc3)cc2)[C@H]2CN(Cc3cccnc3)CCCCN12	x	-1	x	x
CN(C(=O)CSc1n[nH]c(N)n1)C1CCCCC1	13	0	1	x
O=C(Nc1nc2ccccc2[nH]1)C1CC1	-11	-21	-15	3
Cc1cc(C)nc(NC(=O)c2ccc(C)c([N+](=O)[O-])c2)n1	-8	0	-14	-5
O=C(Nc1ccc(Br)c2ccccc12)c1ccc2ccccc2c1O	51*	30	55*	-3
Cc1cc(OCC(=O)Nc2cccc(S(=O)(=O)N3CCCCC3)c2)ccc1Cl	27	3	36	x
CC(C)CN(C(=O)COC(=O)C12CC3CC(CC(C3)C1)C2)c1c(N)n(Cc2ccccc2)c(=O)[nH]c1=O	21	u	55*	x
CCC(=O)c1ccc(OCc2ccc(C#N)cc2)cc1	-47	-62	-28	-4
O=C1C=CC(=Nc2ccc3c(c2)Cc2ccccc2-3)O1	65*	-28	29	x
COc1cc(OC)cc(C2=Cc3ccccc3C(CC(C)=O)N2c2ccc(C#CC3(O)CCCCC3)cc2)c1 (stereo unspecified)	36	-22	52*	x
CCC(=O)N1CCN(c2cc(C)ccc2C)CC1	-9	x	76*	1
O=C(c1ccco1)N1CCN(C(=O)c2ccco2)C1=S	27	83*	51*	x
COC(=O)c1c(-c2cccs2)csc1NC(=O)CN1CCOCC1	67*	x	21	3
CCC(c1nnnn1-c1ccc2c(c1)OCCO2)N1CCN(C/C=C/c2ccccc2)CC1 (stereo unspecified)	27	-16	58*	x
O=C(Nc1ccccc1)Nc1nnc(-c2ccccc2)o1	14	x	-14	1
c1ccc(-c2ccc(C3=Nn4c(nnc4-c4cc(-c5ccccc5)n[nH]4)SC3)cc2)cc1	14	-1	8	-1
O=C1c2cc(Cl)ccc2-c2c(O)cc(Cl)cc21	39	-5	54*	x
CCCNC(=O)c1n[nH]c2c1CC(C(C)(C)CC)CC2 (stereo unspecified)	5	x	-1	x

Source: PubChem
